In all, about 2,100 compounds went through this assay and about 320 (15%) were called active. About 52% were inconclusive and are not listed. Calls follow the shape of the dose curve; as a rule, active = well fitted cell-killing curve with a large enough effect; inconclusive = small, poorly fitted or top-dose-only effect, or effect the other way; inactive = flat fitted curve, though single readings scatter. This is one part of the list.
Experiment: Viability Counterscreen for CMV-Luciferase Assay of Inhibitors of ATXN expression; also: nearly all actives have a fitted effect of over 55% in size
Details: HEK-293 CMV-luciferase cells viability, protease fluorescence, 24 h; activity change, negative = cytotoxicity: at the top concentration
Outline: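 HEK-293 cells stably expressing CMV-luciferase, treated 24 hr at 37 °C with compounds (several concentrations). Viability by Gly-Phe-AFC fluorescence (25 uM final, 30 min); reporter by SteadyGlo luminescence after 5 min.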
% is scaled to controls: 0 for no effect and ±100 for the full control effect; potency is read from the fitted curve at half-maximal effect.

| SMILES | activity change, negative = cytotoxicity | Potency |
| --- | --- | --- |
| CC1=CC(C)(C)N2C(=O)C3(SCC(=O)N3c3ccc(F)cc3)c3cc(C)cc1c32 (stereo not drawn) | -24% (inactive) | – |
| CC(=O)c1ccc(N2CCN(CC(O)COC(c3ccccc3)c3ccccc3)CC2)cc1 (stereo not drawn) | -1.22% (inactive) | – |
| OC(c1ccccc1)(c1nc(-c2ccc3ccccc3c2)cs1)C(F)(F)F (stereo not drawn) | 11% (inactive) | – |
| CC(=O)c1cccc(NC(=O)c2cccc3c(-c4cccc(C(N)=O)c4)coc23)c1 | – | 11.2 µM (active) |
| CCCC(=O)NC(c1ccc(OC)cc1)c1c(O)ccc2ccccc12 (stereo not drawn) | – | 10 µM (active) |
| O=C(O)CSc1cc(NS(=O)(=O)c2ccc(Cl)cc2)c2ccccc2c1O | -8.84% [at 57.5 µM] (inactive) | – |
| COc1cc(C(=O)O/N=C(\N)Cc2ccc([N+](=O)[O-])cc2)cc(OC)c1OC | – | 3.16 µM (active) |
| Cc1ccc(C(=O)CN2C(=O)c3ccccc3S2(=O)=O)cc1 | 1.75% (inactive) | – |
| Cc1cc(Oc2ccc(Cl)cc2)nc(-c2ccccn2)n1 | 9.12% [at 57.5 µM] (inactive) | – |
| CCn1c2ccccc2c2cc(/C=N/n3cnnc3)ccc21 | -23.3% (inactive) | – |
| COc1ccc(O)c(/C=N/NC(=O)c2ccc(OCc3cccc(Br)c3)cc2)c1 | -22.1% (inactive) | – |
| O=C(N/N=C/c1cc(Cl)ccc1O)c1ccccc1Br | 6.59% [at 57.5 µM] (inactive) | – |
| O=C(Nc1ccc(Oc2ccc(NC(=O)Nc3ccc([N+](=O)[O-])cc3)cc2)cc1)Nc1ccc([N+](=O)[O-])cc1 | – | 10 µM (active) |
| Nc1ccc2c(c1)OC1(CCCC1)O2 | -18% (inactive) | – |
| COc1cc(Br)cc(/C=N/NC(=O)Cc2ccc(C(F)(F)F)cc2[N+](=O)[O-])c1O | -26.5% [at 57.5 µM] (inactive) | – |
| O=C(CSc1n[nH]c(-c2ccccn2)n1)Nc1cccc(Cl)c1 | – | 10 µM (active) |
| CC(Nc1ccccc1CO)C(=O)Nc1cccc(Cl)c1Cl (stereo not drawn) | -16.1% [at 57.5 µM] (inactive) | – |
| CCn1c(C)cc(C(=O)CN2C(=O)c3ccccc3S2(=O)=O)c1C | -1.67% (inactive) | – |
| COC(=O)c1ccccc1S(=O)(=O)NNC(=O)Nc1ccccc1 | 7.74% (inactive) | – |
| COc1ccc2nc(C)c3c(c2c1)OC(C(C)(Cl)Br)C3 (stereo not drawn) | -24.3% (inactive) | – |
| CCOC(=O)/C=C/C(=O)Nc1ccc(Oc2ccccc2)cc1 | -13.1% (inactive) | – |
| CCn1c2ccccc2c2cc(NC(=O)COC(=O)Cc3cn4ccsc4n3)ccc21 | 1.78% (inactive) | – |
| CC1(C)COCN1S(=O)(=O)c1ccc(C(=O)Nc2nnc(-c3ccc(Cl)s3)o2)cc1 | -16.1% (inactive) | – |
| Cc1ccc(Nc2c(-c3ccccn3)nc3cccc(C)n23)cc1 | – | 3.98 µM (active) |
| COc1ccccc1CNc1nc(NCc2ccc(NC(C)=O)cc2)c2sccc2n1 | -1.81% (inactive) | – |

| SMILES | activity change, negative = cytotoxicity | Potency |
| --- | --- | --- |
| Cc1ccc2nc(SCc3ccc([N+](=O)[O-])cc3)[nH]c2c1 | -7.46% (inactive) | – |
| CCOC(=O)c1c(C)nn(-c2ccc(NC(=O)/C=C/C(=O)O)cc2)c1C | -16.6% [at 57.5 µM] (inactive) | – |
| CCOC(=O)c1c(NC(=O)COC(=O)c2ccccc2NC)sc(C(=O)N(C)C)c1C | -3.31% (inactive) | – |
| Cc1cc(N2CCN(C)CC2)ccc1NC(=O)c1ccc(-c2ccc(Cl)cc2)o1 | -20.4% [at 57.5 µM] (inactive) | – |
| CN(c1ccccc1)S(=O)(=O)c1ccc(C(=O)Nc2nnc(-c3ccc(F)cc3)o2)cc1 | – | 14.1 µM (active) |
| O=C(NCC1CC1)c1ccc2c(c1)S(=O)(=O)c1cc(Cl)ccc1C2=O | -10.1% (inactive) | – |
| O=C(NCc1ccco1)c1ccc(-c2cccc(Cl)c2)o1 | -7.88% [at 57.5 µM] (inactive) | – |
| O=C1N/C(=N/N=C/c2ccccc2O)SC1Cc1ccc(F)cc1 (stereo not drawn) | – | 14.1 µM (active) |
| CC(=O)NC(c1cccc([N+](=O)[O-])c1)c1ccc2cccnc2c1O (stereo not drawn) | – | 1.58 µM (active) |
| Cc1nc2ccc(NC(=O)c3ccc(S(=O)(=O)N(C)c4ccccc4)cc3)cc2s1 | -14% (inactive) | – |
| COc1ccc(O)c(/C=N/NC(=O)CCC(=O)Nc2cccc(C)c2)c1 | 16.1% [at 57.5 µM] (inactive) | – |
| O=C(NNC(=O)C(c1ccccc1)c1ccccc1)c1ccccn1 | – | 10 µM (active) |
| COc1ccc2c(c1)[nH]c1c(=O)n(/N=C/C3C(C)C=C(C)CC3C)c(=O)[nH]c12 (stereo not drawn) | – | 20 µM (active) |
| COc1ccc(C(=O)NC(=C(Cl)Cl)S(=O)(=O)c2ccc(C)cc2)cc1 | -28.4% (inactive) | – |
| N=c1ccn(CC(=O)c2ccc(-c3ccccc3)cc2)cc1 | -17.4% (inactive) | – |
| CN1CCC(N(C)C(=O)c2ccc(Cl)c(S(=O)(=O)N3CCc4ccccc43)c2)CC1 | -12.2% [at 57.5 µM] (inactive) | – |
| CCc1sc(C(=O)Nc2nc(-c3ccccn3)cs2)cc1C | – | 11.2 µM (active) |
| Cc1csc2ncnc(NC3CCN(Cc4ccccc4)CC3)c12 | -5.28% [at 57.5 µM] (inactive) | – |
| Cc1nc(Oc2ccc(S(=O)(=O)N3CCOCC3)cc2Cl)c2c3c(sc2n1)CCCC3 | -19.1% (inactive) | – |
| COC(=O)c1sc(NC(=O)c2ccc(OC)cc2OC)nc1C | -8.55% [at 57.5 µM] (inactive) | – |
| O=C(NCc1ccccc1C(F)(F)F)c1cccc2c1C(=O)c1ccc(N3CCC(N4CCCCC4)CC3)cc1S2(=O)=O | -2.76% (inactive) | – |
| CNc1nc2c(N)ncnc2n1[C@H]1O[C@@H](CO)[C@H](O)[C@@H]1O | 1.58% (inactive) | – |
| O=C(c1cccc(Cl)c1)c1nn(-c2ccccc2)c(=O)cc1C(F)(F)F | – | 22.4 µM (active) |
| CCCC(=O)OC/C(O)=C(\C#N)c1nc2ccccc2[nH]1 | -7.86% (inactive) | – |
| Cc1cc(C)cc(OCC(=O)NNC(=S)NC(=O)C2CC2)c1 | -23.3% (inactive) | – |

| SMILES | activity change, negative = cytotoxicity | Potency |
| --- | --- | --- |
| Cc1ccnc(NC(=O)C2CCN(S(=O)(=O)c3c(C)c(C)cc(C)c3C)CC2)c1 | – | 15.8 µM (active) |
| OC(CNCCc1ccccc1)COc1ccc(OCC(O)CNCCc2ccccc2)cc1 (stereo not drawn) | – | 28.2 µM (active) |
| O=C(Nc1cccc(S(=O)(=O)N2CCOCC2)c1)c1ccc2c(=O)n3c(nc2c1)CCCCC3 | -20.1% (inactive) | – |
| O=C(Oc1c(CN2CCOCC2)cc(Cl)c2cccnc12)c1ccccc1 | -15.7% (inactive) | – |
| OC[C@@H]1CN(Cc2ccc(-c3ccccc3)cc2)C[C@H](n2cnc3c(Nc4ccccc4)ncnc32)O1 | – | 22.4 µM (active) |
| O=C(Nc1ccc(N2CCN(C(=O)c3ccco3)CC2)c(Cl)c1)c1c(F)c(F)c(F)c(F)c1F | -27.5% [at 57.5 µM] (inactive) | – |
| Oc1c(C(Nc2cccc(C(F)(F)F)c2)c2ccncc2)ccc2cccnc12 (stereo not drawn) | – | 8.91 µM (active) |
| CCCCC1C(=O)CC[C@H]2[C@@H]1CC(=O)[C@@H]2C/C=C\CCCC(=O)O (stereo partly drawn) | -4.83% (inactive) | – |
| O=C(CNC(=O)c1ccccc1Br)N/N=C/c1cc(Br)ccc1O | -27.5% (inactive) | – |
| COc1cccc(S(=O)(=O)NCc2ccc(C(=O)Nc3cccc(Cl)c3)cc2)c1 | – | 15.8 µM (active) |
| Cn1c(SCc2ccc(C(C)(C)C)cc2)nnc1C1COc2ccccc2O1 (stereo not drawn) | -14.2% (inactive) | – |
| COc1cc(C#Cc2c(-c3cncn3C)n(C)c3ccc(-c4ccc(CN5CCOCC5)cc4)cc23)cc(OC)c1 | 3.5% (inactive) | – |
| COc1ccc(/C=C/C(O)=C2/C(=O)N(C)C3(C)CC2c2ccccc2O3)cc1 (stereo not drawn) | 0.775% [at 57.5 µM] (inactive) | – |
| COc1ccc(-c2csc(Nc3ccc(S(N)(=O)=O)cc3)n2)cc1OC | -22.9% [at 57.5 µM] (inactive) | – |
| COc1cccc(NC(=O)CSc2nc3ncc(Br)cc3[nH]2)c1 | 5.16% (inactive) | – |
| O=C(Nc1nnc(C2CC2)o1)c1ccc(S(=O)(=O)N2CCCc3ccccc32)cc1 | – | 11.2 µM (active) |
| COc1cc(C=CC(=O)c2cc(OC)c(OC)c(OC)c2)cc(OC)c1OC | – | 10 µM (active) |
| CC(=O)c1sc(C(C)(C)C)cc1NC(=O)/C=C/C(=O)O | -3.54% [at 57.5 µM] (inactive) | – |
| Cc1ccc(/C=C2/SC(=S)N(CCCC(=O)Nc3cc([N+](=O)[O-])ccc3O)C2=O)cc1 | – | 25.1 µM (active) |
| COc1ccc(C)cc1Nc1nc(C)nc2sc(C)cc12 | -16.3% (inactive) | – |
| COc1ccccc1/C=C/C(=O)OCC(=O)Nc1ccc(Cl)cn1 | -27.1% [at 57.5 µM] (inactive) | – |
| CCC(C)(C)c1ccc(OCCCC[n+]2ccc(C)cc2)c(C(C)(C)CC)c1 | -27.3% (inactive) | – |
| COc1cc(/C=C/c2ccc3cccc(O)c3n2)cc(OC)c1OC | -28.4% [at 57.5 µM] (inactive) | – |
| COc1cc(Nc2ncc3c(n2)CCN(C(=O)Nc2ccc(C(C)C)cc2)C3)cc(OC)c1OC | -22.1% (inactive) | – |
| Cc1cc(N/N=C/c2ccc(O)cc2O)nc(-n2nc(C)cc2C)n1 | – | 10 µM (active) |

| SMILES | activity change, negative = cytotoxicity | Potency |
| --- | --- | --- |
| O=C(Oc1c(CN2CCOCC2)cc(Cl)c2cccnc12)c1ccccc1F | 18.9% [at 57.5 µM] (inactive) | – |
| N#C/C(=C\c1cccc([N+](=O)[O-])c1)C(=O)NCc1ccc(Cl)cc1 | – | 3.55 µM (active) |
| CCOC(=O)c1cnc(-n2nc(C)cc2C)nc1NC1CCCC1 | -7.03% (inactive) | – |
| CCCC(=O)Nc1ccc2nc(SCC(=O)N3CCCC3)sc2c1 | 10.3% [at 57.5 µM] (inactive) | – |
| Cc1cc(C)c2nc(N(CCCN(C)C)C(=O)c3ccc4c(c3)OCCO4)sc2c1 | – | 31.6 µM (active) |
| COc1ccc2nc(C)cc(SCC(=O)N/N=C/c3ccc(O)cc3O)c2c1 | – | 7.94 µM (active) |
| CC(=O)N1CCN(c2ccc(Oc3ccc([N+](=O)[O-])c(C(F)(F)F)c3)cc2)CC1 | -28.6% [at 57.5 µM] (inactive) | – |
| O=C(N/N=C/c1cc(Br)ccc1OC(=O)c1ccc(Br)cc1)c1ccncc1 | 10.1% [at 57.5 µM] (inactive) | – |
| COc1ccc(/C=C/C(=O)Nc2cccc(S(=O)(=O)N3CCCC3)c2)cc1OC | 17.8% (inactive) | – |
| O=C(/C=C/NNC(=O)c1ccccc1)c1ccc([N+](=O)[O-])cc1 | – | 12.6 µM (active) |
| CC(=O)c1ccc(C(=O)Nc2nnc(-c3ccc(Cl)cc3)o2)cc1 | -18.4% (inactive) | – |
| CC(=O)C(C(C)=O)c1c(Cl)c(O)c(O)c2c(C(=O)c3ccccc3)coc12 | – | 7.08 µM (active) |
| Cc1ccc(S(=O)(=O)/C(=C/Cl)NC(=O)c2ccccc2)cc1 | – | 17.8 µM (active) |
| CCCc1cc(=O)[nH]c(-n2[nH]c3c(c2=O)CCCC3)n1 | – | 22.4 µM (active) |
| COc1ccc2c(-c3ccc(S(N)(=O)=O)cc3)c(-c3ccc(S(C)(=O)=O)cc3)sc2c1 | -21.7% [at 57.5 µM] (inactive) | – |
| COc1ccc(-c2nnc(NC(=O)c3ccc(S(=O)(=O)N4COCC4(C)C)cc3)o2)cc1 | -19.2% (inactive) | – |
| CCOc1ccc(C(=O)Nc2ccc(Cc3ccncc3)cc2)cc1Br | -12.6% [at 57.5 µM] (inactive) | – |
| CCOC(=O)c1cnc2ccc(OC)cc2c1Nc1ccc(N2CCN(C)CC2)cc1 | -29.6% [at 57.5 µM] (inactive) | – |
| COc1cc(OC)cc(-c2cc3nc(C)c(CCC(=O)O)c(C)n3n2)c1 | -23.2% [at 57.5 µM] (inactive) | – |
| C/C(=N\NC(=O)c1cccc2ccccc12)c1ccccn1 | – | 1.41 µM (active) |
| O=C(CN1c2cccc3cccc(c23)S1(=O)=O)NCc1ccc(Cl)cc1 | 1.66% (inactive) | – |
| CCc1cc(-c2[nH]ncc2-c2ccc(OC)cc2)c(O)cc1O | -18.3% (inactive) | – |
| CC1CCN(Cc2c(C(=O)N/N=C/c3cc(Br)ccc3O)nnn2-c2nonc2N)CC1 | -14% (inactive) | – |

Source: PubChem BioAssay AID1745849 (National Center for Advancing Translational Sciences (NCATS), 2022)
